ssDAF-12 act – activators of S. stercoralis DAF-12 nuclear receptor; AID 652126; HEK293 ssDAF-12/GRIP1 lit1-tk-luc reporter, luminescence; % of 3 µM dafachronic acid response; activation, % at 6.8 µM; 1% of 370,000 active;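 active means activation above the mean over all tested compounds plus 3 SD, cut at about 0.9% in these data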
DAX1 inh-1 – DAX1 (NR0B1) inhibition, primary screen. HEK293T StAR-luciferase reporter, SF-1/DAX-1 repression relief. inhibition, % at 6.8 µM. 1.1% of 370,000 active;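 active means inhibition above the mean over all tested compounds plus 3 SD, cut at about 3.6% in these data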;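 further: higher inhibition means more luminescence from relief of DAX-1 repression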
DAX1 inh-2 – NR0B1 (DAX1) inhibition; P51843; HEK293 Gal4-DAX1 luciferase reporter, luminescence; inhibition, % at 6.75 µM; 0.99% of 340,000 active; AID 504766;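 active means inhibition above the mean over all tested compounds plus 3 SD, cut at about 4.2% in these data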;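 further: inhibition shows as a rise in luminescence from relieved DAX1 repression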
Target sequence (P51843 207-470 limits assumed): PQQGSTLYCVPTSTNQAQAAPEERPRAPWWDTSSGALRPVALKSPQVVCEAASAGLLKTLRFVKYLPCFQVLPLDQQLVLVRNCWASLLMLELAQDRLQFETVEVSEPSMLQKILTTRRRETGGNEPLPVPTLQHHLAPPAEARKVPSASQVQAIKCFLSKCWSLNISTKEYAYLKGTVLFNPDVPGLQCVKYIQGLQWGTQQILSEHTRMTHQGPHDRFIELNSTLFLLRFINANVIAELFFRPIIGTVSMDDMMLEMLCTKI
hcDAF-12 act – activators of H. contortus DAF-12 nuclear receptor; HEK293 hcDAF-12 lit1-tk-luc reporter, luminescence; 0% DMSO, 100% Δ7-dafachronic acid; activation, % at 6.8 µM; 1.4% of 370,000 active; AID 652067;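 active means activation above the mean of all tested compounds plus 3 SD, cut at about 5.5% in these data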
hgDAF-12 ag – hgDAF-12 agonism, primary luciferase screen; HEK293 GAL4-hgDAF12 UAS-luciferase reporter, agonist luminescence; normalized to butyrate control; activation, % at 6.8 µM; 1.8% of 370,000 active; AID 687014;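 active means activation above a cutoff set at the mean of all screened compounds plus 3 SD, cut at about 10% in these data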
Each line names hits and unclear results; the compound was inactive in the other large screens. A selection: hits, their analogues and other compounds. The true share with any hit is near 4.1%.

CCc1cc2c(=O)c(-c3ccc4c(c3)OCCO4)coc2cc1OC(=O)c1ccco1	hgDAF-12 ag 11
CCOC(=O)NC[C@@]1(C(=O)OC)CC(=O)N(C)[C@@H]1c1ccccc1	none (no result: DAX1 inh-2)
O=C(NC(=S)NNC(=O)c1ccccc1O)c1cccnc1	DAX1 inh-2 4.3
CC(CNC(=O)CCc1nnc(CCC2CCCCC2)o1)c1ccccc1 (configuration not stated)	DAX1 inh-2 5.6
Cc1nn(Cc2c(F)c(F)c(F)c(F)c2F)c(C)c1NC(=O)c1ccc(COc2cc(Cl)ccc2Cl)cc1	ssDAF-12 act 3.4
CN(C)CCCNc1ncnc2c1cnn2-c1ccccc1	none (no result: ssDAF-12 act, DAX1 inh-1, hcDAF-12 act, hgDAF-12 ag)
O=C(CSc1nc2ccsc2c(=O)n1NC(=O)c1ccccc1)Nc1nccs1	hgDAF-12 ag 11
COc1ccc(-c2oc3ccc(-c4cc(OC)c(OC)c(OC)c4)cc3c2-c2ccc(OC)cc2)cc1	none (no result: DAX1 inh-2)
Cn1c(O)c(N=NC(=O)Cc2c[nH]c3ccccc23)c2ccccc21	none
COC(=O)C1=C(C)N(Cc2cccc(C(F)(F)F)c2)C(=NCC2CC2)NC1c1cccc(C(F)(F)F)c1 (configuration not stated)	none (no result: DAX1 inh-2)
CC(C)(C)OC(=O)C[C@H]1C/C=C\C[C@H](CC(=O)N[C@H](CO)Cc2ccccc2)C(=O)N2CCC[C@H]2COC1=O	none
CSc1ccccc1OCc1cc(C(=O)N2CCN(C)C(c3ccccc3)C2)no1 (configuration not stated)	none
COc1ccc(N2CCN(CCNS(=O)(=O)c3ccccc3[N+](=O)[O-])CC2)cc1	none (no result: DAX1 inh-2)
Cn1c2ccc(Br)cc2c2nnc(SCC(=O)O)nc21	hcDAF-12 act 5.7
Cc1nn(-c2ccccc2)nc1C(=O)Nc1ccccc1C(=O)NCC1CC1	none (no result: DAX1 inh-2)
COc1ccc(CN2CCC(CNC(=O)NC(C)C)CC2)cc1	none (no result: DAX1 inh-2)
N/C(=N\NC(=O)Nc1ccc(Cl)cc1)c1ccccn1	hcDAF-12 act 5.6
COc1ccc(Cc2c(C)nc(N)nc2Cl)cc1	ssDAF-12 act 1.7
O=C(CN(CC1CCCO1)C(=O)CNS(=O)(=O)c1ccc(Cl)cc1)NC1CCCC1 (configuration not stated)	none
Fc1ccc(-c2nc3c4ccccc4ccn3c2Cc2ccccc2)cc1	ssDAF-12 act 1.6
CCOC(=O)c1c(NC(=O)COC(=O)c2nc(Cl)ccc2Cl)sc(C(=O)NC)c1C	none
CCN(CC)C(CNC(=O)CSc1nnnn1-c1c(C)cccc1C)c1ccco1 (configuration not stated)	DAX1 inh-1 3.6
COC(=O)C1CCc2c(ccc3c2CCCC3)C1=O (configuration not stated)	DAX1 inh-1 4.3, DAX1 inh-2 4.4
CC/C(=N/Nc1cccc(Cl)c1)c1cnnc(SC)n1	DAX1 inh-2 4.6
CSc1ncc(C(=O)Nc2ccccc2C)c(C)n1	none
COCCNC(=O)Cn1nc(-c2ccc(Cl)cc2)c2ccccc2c1=O	ssDAF-12 act 11
Cc1ccc(NC(=O)c2cc(-c3ccc(F)cc3)on2)cc1C	DAX1 inh-2 6.1
Cc1ccc(-c2nc(C)c(C(=O)O)s2)cc1	hgDAF-12 ag 10.8
COc1ccc(C2(C)NC(=O)N(CC3CCCCC3)C2=O)cc1 (configuration not stated)	none
O=C(O)c1ccccc1C(=O)c1ccc(Sc2ccc(Cl)cc2)c([N+](=O)[O-])c1	DAX1 inh-2 8.1
Cc1cc(NC(=O)c2ccc(Br)cc2)nc(C)n1	none
CCOCCCNC(=O)CNC(=S)N(Cc1ccc(C)cc1)Cc1ccco1	none
Clc1cccc(-c2nc3c4ccccc4ccn3c2Cc2ccsc2)c1	ssDAF-12 act 3.3, hcDAF-12 act 6.0 (no result: DAX1 inh-2)
COc1cccc(C(=O)NCCC2=CCCCC2)c1	hgDAF-12 ag 11.5
COc1cc(C)ccc1OCc1cc(C(=O)N2CCC(c3ccc(F)cc3)C2)no1 (configuration not stated)	hgDAF-12 ag 13
COCC(C)n1c(C)cc(C(=O)CSc2nnc(N)s2)c1C (configuration not stated)	none
C#CCNC(=O)C[C@H]1C[C@@]2(C(=O)OC)C(=C[C@H](C3CCCC3)O[C@@H]2C)N(CCc2ccc(OC)c(OC)c2)C1=O	none (no result: DAX1 inh-2)
CC(=O)c1ccc(N=Nc2c(C)[nH][nH]c2=O)cc1	DAX1 inh-2 5.5
Cc1cc(C(=O)Nc2ccc(S(=O)(=O)N3CCCC3)cc2)no1	none
COC(=O)c1ccc(NC(=O)Nc2ccccc2F)cc1	hgDAF-12 ag 11.9
CCNC(=O)N(C)c1c(CC)nc2ccc(C(=O)N3CCN(C(=O)c4ccco4)CC3)cn12	none (no result: DAX1 inh-2)
CCCCc1nc2cc(C(=O)NCc3cc(C)n(C)n3)ccc2o1	hcDAF-12 act 6.2
CCC(=O)Nc1cccc(NC(=O)c2cc3ccccc3o2)c1	hgDAF-12 ag 10.7
CC(C)CNc1cccc2c1S(=O)(=O)N(Cc1cn(Cc3cccc(F)c3)nn1)Cc1ccccc1O2	none (no result: DAX1 inh-2)
Clc1ccc2nc(-c3cccc(Br)c3)c(Cc3ccsc3)n2c1	none (no result: DAX1 inh-2)
Cc1oc(-c2ccccc2F)nc1CS(=O)(=O)CC(=O)NCc1ccccc1Cl	none
C=CCNc1nc(Cl)nc(Nc2ccc(OC)cc2)n1	ssDAF-12 act 1.3
CN1C(=O)C(O)(c2nnc(-c3ccccc3)o2)c2ccccc21 (configuration not stated)	ssDAF-12 act 1.1
C=CCN1C(=O)[C@@H](CC(=O)NCCCOC)[C@]2(C(=O)OCC)CCCCC/C=C/12	none (no result: DAX1 inh-2)
CCOC(=O)c1ccc(N2C=C(C(=O)OC)C(c3ccc(OC)c(O)c3)C(C(=O)OC)=C2)cc1	none
Cc1ccc(NC(=S)NNC(=O)c2c(Cl)c(C)nn2C)cc1	none
Cc1n[nH]c(C)c1S(=O)(=O)N1CCCC(C(=O)N2CCc3ccccc32)C1 (configuration not stated)	ssDAF-12 act 1.9
COc1cccc(C(=O)NNC(=O)c2ccc3ccccc3c2O)c1	ssDAF-12 act 1.6
Cc1cc2oc(=O)cc(-c3ccccc3)c2c(C)c1-c1ccc(C#N)cc1	none
Cc1ccc2[nH]c(O)c(N=O)c2c1	DAX1 inh-2 4.9
CC1CCN(C(=O)COc2ccc3ccccc3c2Br)CC1	DAX1 inh-1 4.2
O=C(NCCc1c[nH]c2ccccc12)OCc1cn(-c2ccc(F)cc2)nn1	none (no result: DAX1 inh-2)
O=C(Nc1ccc(Br)cc1F)c1ccc2c(c1)OCCO2	hgDAF-12 ag 11
O=C(O)CCn1c(=O)sc2ccccc21	none
CC(=O)Nc1sc(N/N=C/c2ccccc2)nc1-c1ccc(C)cc1	DAX1 inh-2 5.0
COc1ccccc1Cc1c(-c2ccco2)nc2cc(C)c(Br)c(C)n12	none (no result: DAX1 inh-2)
COCCN(Cc1cc2cc(C)ccc2n2nnnc12)C(=S)Nc1ccc(C)cc1	DAX1 inh-2 4.6
O=C1SC(c2ccccc2)=C/C1=C\N1CCCCC1	hcDAF-12 act 6.1
Cc1ccccc1C(=O)Nc1ccc2c(c1)OCCO2	ssDAF-12 act 1.8, hgDAF-12 ag 11.0
CC(=O)c1c(C)[nH]c(C(=O)CN2C(=O)NC3(CCCCC3)C2=O)c1C	DAX1 inh-1 4.1
CCOC(=O)c1ccc(N/C=C/C(=O)C(C)(C)C)cc1	hgDAF-12 ag 13.1
OCCCc1cn(Cc2ccccc2)c2ccccc12	none
COc1ccc(C2CC(=O)c3c(O)cc(O)cc3O2)cc1O (configuration not stated)	DAX1 inh-2 4.8
O=S(=O)(CC1NCc2cc(F)ccc21)NCc1ccc(F)cc1 (configuration not stated)	none (no result: DAX1 inh-2)

Assay outcomes (PubChem)
